Luc counter: Counterscreen for Luciferase (Kinase-Glo TM) Inhibition; AID 1379, 2008; hit rate 0.28% among 200,000; Luciferin 4-monooxygenase (Photuris pensylvanica), Q27757; Kinase-Glo luciferase, ATP luminescence, 8 min; Potency, µM (doses to about 38.3 µM), usual class: inhibitors; also: nearly all actives have a fitted effect of over 60% in size
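Light output from Kinase-Glo luciferase with luciferin and 10 uM ATP in 50 mM imidazole pH 7.2, KCl, MgCl2, Tween 20, BSA; compound pin-delivered, 8-min ambient incubation, then luminescence read.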
ELG1 genotox: qHTS screen for small molecules that induce genotoxicity in human embryonic kidney (HEK293T) cells expressing luciferase-tagged ELG1; HEK293T ELG1-luciferase reporter, luminescence, 16 h; Potency, µM (series often up to 46 µM), usual class: activators; hit rate 1.3% among 330,000; also: nearly all actives have a fitted effect of over 60% in size
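DMSO vehicle served as control against compound-treated ELG1-luciferase HEK293T cells; exposure lasted 16 hr at 37 °C and 5% CO2, followed by ONE-Glo luminescence detection after 30 min.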
SMN2 splice enh: qHTS Assay for Enhancers of SMN2 Splice Variant Expression. HEK293 SMN2-luciferase splicing reporter, luminescence, 30-36 h. Potency, µM (titrated, usually from 46.1 µM), most hits filed as activators. hit rate 2.8% among 210,000; also: nearly all actives have a fitted effect of over 55% in size
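qHTS luciferase splicing reporter: luminescence rises when SMN2 exon 7 is included in transfected HEK293 cells. Compound exposure lasted 30-36 h at 37C, with 4.5 mM final sodium butyrate as control, followed by a ONE-Glo read.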
NPC1 prom act: qHTS Assay for NPC1 Promoter Activators; Huh7 NPC1 promoter luciferase reporter, 24 h; Potency, µM (series often up to 9.22 µM), usual class: activators; hit rate 2.4% among 320,000; AID 485313, 2010; also: nearly all actives have a fitted effect of over 60% in size
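Cells: Huh7 expressing luciferase under the NPC1 promoter, 1500/well. Seeded 2 h, compound added, incubated 24 h at 37 °C. Luciferase reagent, 10 min ambient, then luminescence.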
Rab9 prom act: qHTS Assay for Rab9 Promoter Activators; Huh7 Rab9 promoter-luciferase reporter, luminescence, 24 h; Potency, µM (top dose mostly 9.22 µM), actives largely listed as activators; hit rate 2.8% among 320,000; AID 485297, 2010; also: nearly all actives have a fitted effect of over 60% in size
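Cells were plated at 1500 per well in reduced-serum medium with 10% FBS and left 2 h. Compound in DMSO was then added for 24 h at 37 °C. Reporter signal was read by luminescence after 10 min with luciferase detection reagent.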
FLuc modulator: qHTS profiling assay for firefly luciferase inhibitor/activator using purifed enzyme and Km concentrations of substrates (counterscreen for miR-21 project); Luciferin 4-monooxygenase (Photinus pyralis), P08659; purified FLuc, Km substrates, luminescence inhibition; Potency, µM (doses to about 57.5 µM), actives largely listed as inhibitors; hit rate 6.9% among 360,000; AID 588342, 2011; also: nearly all actives have a fitted effect of over 55% in size
Target sequence (P08659 whole entry, looked up): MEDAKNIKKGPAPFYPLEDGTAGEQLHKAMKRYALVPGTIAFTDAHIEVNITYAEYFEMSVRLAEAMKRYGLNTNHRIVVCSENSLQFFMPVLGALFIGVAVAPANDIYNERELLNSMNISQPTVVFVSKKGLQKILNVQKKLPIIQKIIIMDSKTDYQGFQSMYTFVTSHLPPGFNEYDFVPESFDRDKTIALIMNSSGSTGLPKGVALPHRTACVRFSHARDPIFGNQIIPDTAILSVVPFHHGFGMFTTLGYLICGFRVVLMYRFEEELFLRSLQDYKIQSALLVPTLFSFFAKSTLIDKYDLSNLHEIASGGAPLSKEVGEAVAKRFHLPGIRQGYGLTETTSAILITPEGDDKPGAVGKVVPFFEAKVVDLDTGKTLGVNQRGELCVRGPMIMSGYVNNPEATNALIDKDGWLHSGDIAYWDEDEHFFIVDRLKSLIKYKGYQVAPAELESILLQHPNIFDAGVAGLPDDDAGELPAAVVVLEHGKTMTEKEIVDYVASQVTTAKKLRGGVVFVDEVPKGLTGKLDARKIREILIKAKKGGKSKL
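Purified P. pyralis luciferase (10nM final) with 10uM D-luciferin and 10uM ATP (Km levels) in 50mM Tris acetate pH 7.5, 10mM Mg acetate, 0.01% Tween-20, 0.05% BSA; qHTS 6-point titration, ~60 µM downward; luminescence read.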
Hits are given with their value. Rows were chosen to be rich in hits. Some 7.5% of all compounds tested hit in one or more screens of this group. Calls follow the shape of the dose curve; as a rule, active = well fitted curve in the direction sought with a large enough effect; inconclusive = small, poorly fitted or top-dose-only effect, or another doubt; inactive = no such curve, though single readings can be large; an effect the other way counts as inactive or inconclusive.

Results for COc1cc2c(cc1OC)n(Cc1cccc(C(F)(F)F)c1)c(=O)n1nc(-c3ccccc3)nc21 ?
SMN2 splice enh: inactive; FLuc modulator: inactive

Results for CC1CN(C(=O)c2ccc(COc3ccc(C(C)C)cc3)o2)CC(C)O1 (stereo not drawn) ?
Luc counter: inactive; ELG1 genotox: inconclusive; NPC1 prom act: inconclusive; Rab9 prom act: inconclusive; FLuc modulator: 13µM

How did COc1ccc(N=Cc2[nH]c3ccccc3c2O)cc1 do in these assays?
Luc counter: inactive; ELG1 genotox: inactive; SMN2 splice enh: inconclusive; NPC1 prom act: inactive; Rab9 prom act: inconclusive; FLuc modulator: 2.1µM

What do the screens show for `Cc1ccc(N=CC2=C(O)CC(C)(C)CC2=O)nc1`?
Luc counter: inactive; ELG1 genotox: inactive; SMN2 splice enh: inactive; NPC1 prom act: inactive; Rab9 prom act: inactive; FLuc modulator: 24µM

How did COc1cc(Cl)c(C)cc1NC(=O)c1cc2c(Cl)nc3ccc(C)cc3c2s1 do in these assays?
SMN2 splice enh: inactive; FLuc modulator: inactive

What do the screens show for `Cc1cccc(C)c1OCc1cc(C(=O)N2CC3C[C@@H]4CC2C[C@H](C3)C4)no1`?
ELG1 genotox: inactive; NPC1 prom act: 2µM; Rab9 prom act: 1.6µM; FLuc modulator: inconclusive

Results for COc1cc(OC)c(NC(=O)c2ccc3c(Cl)c4c(nc3c2)CCCC4)cc1Cl ?
SMN2 splice enh: inactive; FLuc modulator: inactive

Results for CCCCn1c(N)c(N(CC(C)C)C(=O)c2cc3c(s2)CCCCC3)c(=O)[nH]c1=O ?
ELG1 genotox: inactive; NPC1 prom act: inactive; Rab9 prom act: inactive; FLuc modulator: inconclusive

What do the screens show for `O=C(NCc1ccccn1)Nc1cccc(NC(=O)NCc2ccccn2)c1`?
Luc counter: inactive; ELG1 genotox: inconclusive; SMN2 splice enh: inconclusive; NPC1 prom act: inactive; Rab9 prom act: inactive; FLuc modulator: inconclusive

What do the screens show for `O=C(c1cc(-c2ccc(F)cc2)nc2ccccc12)N1CCN(C2CCS(=O)(=O)C2)CC1` (stereo not drawn)?
ELG1 genotox: inactive; NPC1 prom act: inactive; Rab9 prom act: inactive; FLuc modulator: 9.53µM

How did Cc1cc(NC(=O)c2cccc(Br)c2)n[nH]1 do in these assays?
ELG1 genotox: inconclusive; NPC1 prom act: inconclusive; Rab9 prom act: inconclusive; FLuc modulator: 19µM

How did O=C(Nc1ccc(NC(=O)c2cccc([N+](=O)[O-])c2)cc1)c1cccc([N+](=O)[O-])c1 do in these assays?
ELG1 genotox: inactive; NPC1 prom act: inactive; Rab9 prom act: inactive; FLuc modulator: inactive

Results for CCN(CC)C(=O)c1sc(NC(=O)c2ccc(C)c([N+](=O)[O-])c2)c(C#N)c1C ?
Luc counter: inactive; ELG1 genotox: inactive; SMN2 splice enh: inactive; NPC1 prom act: inactive; Rab9 prom act: inactive; FLuc modulator: inconclusive

Results for COC1=C(Nc2ccc(C)cc2)C(=O)c2ccccc2C1=O ?
Luc counter: inactive; ELG1 genotox: inactive; SMN2 splice enh: inconclusive; NPC1 prom act: inconclusive; Rab9 prom act: inconclusive; FLuc modulator: 17µM

Results for COCc1cc(C)nc2sc(C(=O)Nc3ccccc3F)c(N)c12 ?
ELG1 genotox: inactive; NPC1 prom act: inactive; Rab9 prom act: inactive; FLuc modulator: 19µM

Results for O=C(c1cccc([N+](=O)[O-])c1)c1cc2ccccc2o1 ?
Luc counter: inactive; ELG1 genotox: inactive; SMN2 splice enh: inactive; NPC1 prom act: inactive; Rab9 prom act: inactive; FLuc modulator: inconclusive

How did Cc1ccc(N=c2c([N+](=O)[O-])nn(-c3ccc(Cl)cc3)n2O)cc1C do in these assays?
Luc counter: inactive; ELG1 genotox: inactive; SMN2 splice enh: inactive; NPC1 prom act: 1.58µM; Rab9 prom act: 1.26µM; FLuc modulator: inactive

What do the screens show for `O=C(Nc1ccc2oc(-c3ccccc3)nc2c1)c1ccc2ccccc2c1`?
SMN2 splice enh: inactive; FLuc modulator: inactive

Results for O=C(COC(=O)[C@H](Cc1c[nH]c2ccccc12)NC(=O)c1cccs1)NCc1ccccc1 ?
Luc counter: inactive; ELG1 genotox: inactive; SMN2 splice enh: inactive; NPC1 prom act: inactive; Rab9 prom act: inactive; FLuc modulator: inactive

Results for Fc1ccc(CNc2nc3c(-c4ccc(F)cc4)nnn3c3ccccc23)cc1 ?
SMN2 splice enh: inactive; FLuc modulator: inactive

What do the screens show for `Cc1nc2cc(NC(=O)N3CCCCC3)ccc2n1C`?
Luc counter: inactive; ELG1 genotox: inconclusive; SMN2 splice enh: 12.6µM; NPC1 prom act: inactive; Rab9 prom act: inactive; FLuc modulator: inconclusive

Results for Cc1ccc(C(=O)NCCOc2cccc(C)c2)cc1 ?
Luc counter: inactive; ELG1 genotox: inconclusive; SMN2 splice enh: inactive; NPC1 prom act: inactive; Rab9 prom act: inactive; FLuc modulator: 24µM

How did Cc1c(Cl)ccc2c(C(=O)NC(C)c3ccncc3)cc(-c3ccncc3)nc12 (stereo not drawn) do in these assays?
Luc counter: inactive; ELG1 genotox: inactive; SMN2 splice enh: inactive; NPC1 prom act: inactive; Rab9 prom act: inactive; FLuc modulator: inactive

How did CCOC(=O)c1cccc(NC(=O)CCS(=O)(=O)c2ccc3c(c2)CC(=O)N3C)c1 do in these assays?
FLuc modulator: inactive

How did Cc1cc(N)n(-c2cc(C)c3ccccc3n2)n1 do in these assays?
Luc counter: inactive; ELG1 genotox: inconclusive; SMN2 splice enh: 11.2µM; NPC1 prom act: inactive; Rab9 prom act: inconclusive; FLuc modulator: 2.69µM

How did CCOCCCNc1ncnc2c1cnn2-c1ccc(C)c(C)c1 do in these assays?
FLuc modulator: 11µM

Results for O=C(Nc1ccc2nsnc2c1)NC1CCCCC1 ?
Luc counter: inactive; ELG1 genotox: inconclusive; SMN2 splice enh: inconclusive; NPC1 prom act: 2.2µM; Rab9 prom act: 1.4µM; FLuc modulator: 6.7µM

How did COc1ccc(NC(=O)/C=C/c2ccc(Cl)cc2)cc1 do in these assays?
Luc counter: inconclusive; SMN2 splice enh: 11µM; NPC1 prom act: 2.1µM; Rab9 prom act: 2.5µM

How did C#CCSc1nncn1C(=O)/C=C/c1ccccc1 do in these assays?
Luc counter: inactive; ELG1 genotox: inactive; SMN2 splice enh: inactive; NPC1 prom act: inactive; Rab9 prom act: inactive; FLuc modulator: 19µM

Results for CSCCC(NC(=O)c1ccccc1Br)C(=O)N1CCCC(C(F)(F)F)C1 (stereo not drawn) ?
ELG1 genotox: inactive; NPC1 prom act: inactive; Rab9 prom act: inactive; FLuc modulator: inactive

Results for O=C(Nc1ccc(-c2nc3cc(Cl)ccc3o2)cc1)c1cc2ccccc2o1 ?
SMN2 splice enh: inactive; FLuc modulator: inactive

How did CCOc1ccc(N=Cc2c(O)c3ccccc3oc2=O)cc1 do in these assays?
Luc counter: inconclusive; ELG1 genotox: inactive; SMN2 splice enh: inactive; NPC1 prom act: inactive; Rab9 prom act: inactive; FLuc modulator: 0.85µM
